TTR transcr act: increases transthyretin transcription. SH-SY5Y TTR promoter Gaussia luciferase, luminescence; 100% = recombinant luciferase protein wells. activation, % at 16.7 µM. 92,000 compounds, 1.3% hits. AID 1117267;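 active means activation above the mean of all tested compounds plus 3 SD, cut at about 9.5% in these data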;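 further: cells exposed to compounds for one day before reading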
HuH7 TTR inh: decreases TTR transcription in HuH7 cells in activator counter-screen; shares compounds with TTR transcr act; HuH7 TTR promoter-Gaussia luciferase reporter, luminescence; inhibition, % at 16.7 µM; 1,100 compounds, 4% hits; AID 1117279;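 active means average inhibition above the solvent-only control wells' mean plus 3 SD, cut at about 15% in these data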;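 further: inhibitors lower well luminescence so higher value means more inhibition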
TTR up confirm: human TTR transcription activation, confirmation | shares compounds with TTR transcr act | SHSY5Y TTR promoter Gaussia luciferase, luminescence; 100% = purified Lucia enzyme wells, no cells | activation, % at 16.7 µM | 1,100 tested, under 10 active;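 active means mean activation above a set limit taken from the earlier primary screen, cut at about 11% in these data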
Large screens that a line does not name were inactive (follow-up assays come after a bar, where shown). Only a selection was taken, and hits are over-represented in it overall.

FC(F)(F)c1ccccc1Cn1ccc2ccc(-c3ccc4ccn(Cc5ccccc5C(F)(F)F)c4c3)cc21	TTR transcr act 18 | HuH7 TTR inh inactive | TTR up confirm inactive
Cc1cc(=O)oc2cc(OCCSCCN3CCCCC3)ccc12	TTR transcr act 20.8 | HuH7 TTR inh inactive | TTR up confirm inactive
C=CCNC(=O)N1CCC(CO)(Cc2ccc(Cl)cc2)CC1	none
Cc1ccc(CC(=O)NCc2ccc3c(c2)OCO3)cc1	none
Cn1c(=O)c2c(nc(CN3CCc4ccccc4C3)n2Cc2ccccc2F)n(C)c1=O	none
COc1ccc(CN2C(=O)c3ccnn3CC2(C)c2nnnn2-c2c(C)cccc2C)cc1 (centres undefined)	none
COc1ccc(/C=C(\C#N)C(=O)OCC(=O)NC(C)c2ccccc2)cc1 (centres undefined)	TTR transcr act 17 | HuH7 TTR inh inactive | TTR up confirm inactive
CN(C)c1ccsc1C(=O)NNS(=O)(=O)c1ccc(Cl)cc1	none
CN(C)CCCn1c2c3ccccc3ccc2c2oc(=O)c3ccccc3c21	none
Cc1ccccc1-c1cnc(C(O)c2c(C)cccc2C)[nH]1 (centres undefined)	none
COc1ccc(N(CC(=O)N/N=C/c2ccc(OC3CSC3)cc2)S(=O)(=O)c2ccccc2)cc1	none
CC(=C/c1ccc(C(C)C)cc1)/C=N/NC(=O)c1ccncc1	TTR transcr act 10 | HuH7 TTR inh inactive | TTR up confirm inactive
O=C(C1CC12CCCC2)N1CCC(CO)(Cc2ccccc2Cl)CC1 (centres undefined)	TTR transcr act 13 | HuH7 TTR inh inactive | TTR up confirm inactive
CC(c1ccccc1C(O)(c1ccccc1)c1ccccc1)N(C)C (centres undefined)	none
O=C(Cn1cnc2ccccc2c1=O)c1c[nH]c2ccccc12	none
CCCC1CCC2(CCCN2CCOC(=S)Nc2cccc(Cl)c2)CC1 (centres undefined)	none
Cn1c(N)nc2nc[nH]c2c1=S	none
COc1ccc(/C=N/n2c(C)nnc2C)c(OC)c1OC	TTR transcr act 10.2 | HuH7 TTR inh inactive | TTR up confirm inactive
Cc1cccc(NC(=O)CCC(=O)N/N=C/c2ccco2)c1	TTR transcr act 9.7 | HuH7 TTR inh inactive | TTR up confirm inactive
COC(=O)[C@]12C[C@H](CC(=O)NCCC(C)C)C(=O)N(Cc3cccc4ccccc34)C1=C[C@H](C(C)(C)C)O[C@@H]2C	none
O=S1(=O)CC(N2CCCC2)CN1Cc1ccccc1 (centres undefined)	none
CC(=O)Nc1nnc(SCC(=O)N2CCc3ccccc32)s1	none
C[C@H](CO)N1C[C@H](C)[C@@H](CN(C)C(=O)NC2CCCCC2)Oc2c(NC(=O)Cc3ccccc3)cccc2C1=O	none
OCCN(CCO)c1cc2c3ccccc3ccc2c2ccccc12	none
CC(C)(C)C(=O)N1CCC(O)(CS(=O)(=O)Cc2ccccc2Cl)CC1	none
CCOC(=O)C1C(=O)CC(C)(O)C(C(=O)OCC)C1c1ccc(NC(C)=O)cc1 (centres undefined)	none
CC(=O)c1sc(NC(=O)C2CCN(C(=O)c3ccc(F)cc3)CC2)nc1-c1ccccc1	none
CS/C(=C\[N+](=O)[O-])Nc1ccc(OC(F)(F)F)cc1	none
Clc1ccccc1OCc1nc(-c2ccncc2)no1	none
Cc1cccc(NC(=O)CCCCCN2C(=O)[C@@H]3Cc4ccccc4CN3C2=O)c1	TTR transcr act 13.9 | HuH7 TTR inh inactive | TTR up confirm inactive
COc1ccc(CC(NC(C)=O)C(=O)NC2CCN(C(=O)c3ccc([N+](=O)[O-])cc3)CC2)cc1OC (centres undefined)	none
Cn1c(=O)c2c(ncn2CC(=O)N2CCN(S(=O)(=O)c3ccc(F)cc3)CC2)n(C)c1=O	none
CC(C)CNC(=O)OCc1cn(Cc2cc(F)ccc2F)nn1	none
CCOC(=O)c1cccc(NC(=O)CCc2nc(-c3ccccc3F)no2)c1	none
CCCCNc1ncnc2[nH]ncc12	none
CCn1c(SCC(=O)Nc2cccc(OC)c2)nnc1-c1ccc(Cl)cc1	none
CCC(CC)NC(=O)O[C@H]1CC[C@@]23CCCN2C(=O)CCC[C@H]3[C@H]1C	none
CC(NC(=O)C(=O)NCC1CCCO1)c1ccccc1 (centres undefined)	none
COc1ccc(C(=O)Nc2ccccc2C(=O)O)cc1Cl	TTR transcr act 78 | HuH7 TTR inh inactive | TTR up confirm inactive
CCN(CC)S(=O)(=O)c1ccc(NC(=O)c2ccc(N3CCCC3=O)cc2)cc1	none
CC(=O)O[C@H]1[C@H](OC(C)=O)C[C@]2(OC(C)=O)C[C@H]1OC2=O	none
CC(=O)c1cccc(NC(=O)CN(c2ccccc2)S(C)(=O)=O)c1	TTR transcr act 12 | HuH7 TTR inh inactive | TTR up confirm inactive
COC(=O)c1ccc(N(CC(=O)NC2CCCC2)C(=O)c2ccc(C)s2)cc1	none
COC(=O)c1ccc(OC(=O)CN2C(=O)c3ccccc3C2=O)cc1	none
CCCCCCC/C=C(\C)[C@@H](O)[C@@H](C)C(=O)N1CCC[C@@H]1C(=O)O[C@H](C(=O)O[C@@H](C)C(=O)O)[C@@H](C)CC	none
Cn1nc(C(=O)NC2CCC(O)CC2)c2ccccc2c1=O (centres undefined)	none
CCNC(=O)CCc1nc(-c2ccc(C(C)C)cc2)no1	none
COc1cccc(C2NC(=O)NC(C)=C2C(=O)Nc2ccc(C)cc2)c1 (centres undefined)	TTR transcr act 21.2 | HuH7 TTR inh inactive | TTR up confirm inactive
O=C(CCOc1ccccc1)N1CCCC(Nc2ccccc2)C1 (centres undefined)	none
COCc1cc(C)nc2sc(C(=O)Nc3ccccc3C)c(N)c12	none
CC(C)[C@H](NC(=O)[C@@H]1Cc2ccccc2CN1C(=O)OC(C)(C)C)C(=O)NCC1CCC(C(=O)O)CC1 (some centres undefined)	none
CNC(=O)c1sc(=S)n(-c2ccc(OC)cc2)c1N	none
CCOc1ccccc1CNCCNCC(C)O (centres undefined)	none
C=CCN1C/C(=C/c2ccccc2)N2C(=O)CC(c3ccccc3)N=C12 (centres undefined)	TTR transcr act 11 | HuH7 TTR inh inactive | TTR up confirm inactive
CC1CCC(NC(=O)c2cccc(S(=O)(=O)NCc3ccccc3)c2)CC1 (centres undefined)	none
CCn1c(COc2cccc(C)c2)nnc1SCC(=O)N1CCCC1	none
O=C1CN(c2nc(-c3cccnc3)nc3scc(-c4ccccc4)c23)CCN1	TTR transcr act 13 | HuH7 TTR inh inactive | TTR up confirm inactive
Cc1ccccc1NC(=O)C1CC(=O)N(Cc2ccccc2)C1 (centres undefined)	none
Cc1ccc(OCCOc2ccc(Cl)cc2Cl)c(Br)n1	none
O=C(NCc1ccc(Cl)cc1)O[C@H]1CC[C@@]23CCCN2C(=O)CCC[C@H]3C1	none
C[C@@H]1CN([C@@H](C)CO)S(=O)(=O)c2ccc(Br)cc2O[C@H]1CN(C)C(=O)Nc1ccc2c(c1)OCO2	none
Cn1c(N)c(Sc2ccc(F)cc2)c(=O)n(C)c1=O	none
COc1ccc(-c2noc(CCC(=O)Nc3nc4ccccc4s3)n2)cc1	none
O=C(c1ccco1)N1CCN(C(c2ccc(F)cc2)c2nnnn2CC2CCCO2)CC1 (centres undefined)	TTR transcr act 11 | HuH7 TTR inh inactive | TTR up confirm inactive
CC[C@H]1/C(=C/c2ccccc2)N2C(=O)C[C@H](c3ccccc3)N=C2N1C	none
COc1ccc(C(O)(C(C)C)C(CN2CCOCC2)c2ccc(Cl)cc2)cc1 (centres undefined)	none
OCC[C@H]1NCc2cc(CO)cc(-c3ccccc3)c21	none
COC(=O)c1cc(S(=O)(=O)N2CCN(Cc3ccccc3)CC2)c[nH]1	none

Screening results deposited in PubChem by The Scripps Research Institute Molecular Screening Center.
